Reference: PubChem BioAssay (NCI)
The panel holds about 79,000 compounds, 15% with a hit somewhere; the sample as a whole holds those more often. Rule as the data show it: active = growth inhibition above about 70%; inactive = the rest.

Legend:
[1] = NCI Yeast Anticancer Drug Screen. Data for the rad50 strain (AID 155);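 also: 0% = growth of vehicle-only cultures of the same strain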; settings: S. cerevisiae rad50 strain growth inhibition; at 50.0 µM; stronger effect = higher value
Outline: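 Relative growth inhibition (compound vs vehicle) was measured in yeast with a defined repair-gene alteration.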

[2] = NCI Yeast Anticancer Drug Screen. Data for the mec2-1 strain (AID 157); settings: S. cerevisiae mec2-1 strain, at 50.0 µM, stronger effect = higher value
Outline: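 Readout is yeast growth inhibition, normalised to vehicle-treated controls, in the mec2-1 strain exposed to compound.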

[3] = NCI Yeast Anticancer Drug Screen. Data for the sgs1 mgt1 strain (AID 161);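 also: 0% = growth of cultures given vehicle only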; settings: S. cerevisiae sgs1 mgt1 strain, at 50.0 µM, stronger effect = higher value
Outline: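 Growth of a repair-deficient yeast mutant was monitored after compound treatment and expressed as inhibition relative to vehicle-treated cultures.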

[4] = NCI Yeast Anticancer Drug Screen. Data for the cln2 rad14 strain (AID 165);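 also: 0% = growth equal to vehicle treated cultures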; settings: S. cerevisiae cln2 rad14 strain, at 50.0 µM, stronger effect = higher value
Outline: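 Relative to vehicle controls, growth inhibition of compound-treated cln2 rad14 yeast was recorded.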

[5] = NCI Yeast Anticancer Drug Screen. Data for the bub3 strain (AID 167); settings: S. cerevisiae bub3 mutant strain, at 50.0 µM, stronger effect = higher value
Outline: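 Screening used yeast with an engineered genetic alteration affecting cell cycle control. Compound-exposed cultures were compared with vehicle cultures, and reduced growth was taken as inhibition.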

[6] = NCI Yeast Anticancer Drug Screen. Data for the mlh1 rad18 strain (AID 175); settings: S. cerevisiae mlh1 rad18 strain growth inhibition; at 50.0 µM; stronger effect = higher value
Outline: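 Test agents were incubated with a yeast strain of defined genotype (DNA damage repair defect). Inhibition of growth was derived by comparison with vehicle-exposed cultures.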

Measured: growth inhibition

CC1=C(O[Si](C(C)C)(C(C)C)C(C)C)C2CC1[C@@H]1C(=O)N(c3ccccc3)C(=O)[C@H]21 (stereo not given in full)
inactive: [1] -1.45% | [2] -10.8% | [3] -7.15% | [4] 5.5% | [5] -15.6% | [6] -15.1%

COc1ccc2c(c1)CCC(OS(=O)(=O)CC13CCC(CC1=O)C3(C)C)C2=O (stereo not given)
inactive: [1] -9.15% | [2] 5% | [3] -15.2% | [4] -10.7% | [5] -21.9% | [6] -0.45%

COc1cc(/C=C(\C#N)c2ccccn2)cc(Br)c1O
inactive: [1] -7.35% | [2] 5.15% | [3] -3.9% | [4] 17.2% | [5] 25.8% | [6] -21.6%

CCC1SC(N)=NC1=O (stereo not given)
inactive: [1] 16.1% | [2] 9.65% | [3] 24.7% | [4] 20.4% | [5] 10.2% | [6] 5.55%

O=C(O)C(=O)c1ccc(O)cc1O
inactive: [1] -1.6% | [2] 2.6% | [3] -8.15% | [4] -35.9% | [5] 1.85% | [6] 14.9%

CCCCCCCC/C=C\CCCCCCCC(=O)OCC1CCCO1 (stereo not given)
inactive: [1] -6.8% | [2] 4.7% | [3] -26.6% | [4] 69.2% | [5] 33.6% | [6] 4.45%

O=c1c(C(=Nc2ccccc2)c2ccccc2)c[nH]n1-c1ccccc1
inactive: [1] -10.5% | [2] 6.9% | [3] -6% | [4] 17.6% | [5] -15.6% | [6] -12.1%

CCOC(=O)c1[nH]c2ccsc2c1C[N+]1(C)CCCCC1
inactive: [1] 38.1% | [2] 5.8% | [3] 36.9% | [4] -3.7% | [5] -0.85% | [6] 16.3%

Cn1c2ccccc2n2c(=O)c3c(c(C#N)c12)CCCC3
inactive: [1] -31.1% | [2] -35.2% | [3] -3.1% | [4] -0.35% | [5] -20.6% | [6] -21.7%

CC(=O)SC1CS(=O)(=O)CC1SC(C)=O (stereo not given)
inactive: [1] 60.8% | [2] 52.9% | [3] 59% | [4] 40.2% | [5] 44.5% | [6] 63.5%

N#CCCc1c(-c2ccccc2)nc(N)[nH]c1=O
inactive: [1] 2.35% | [2] 0.85% | [3] 2.75% | [4] -38.4% | [5] -14.6% | [6] -9.75%

CC(C)=NNC(=O)c1ccc(Cl)cc1
inactive: [1] -19.1% | [2] -25.1% | [3] -18.2% | [4] 17.1% | [5] -7.85% | [6] -32.1%

O=C1C2=Cc3ccccc3CCN2c2ccc([N+](=O)[O-])cc21
inactive: [1] -28.9% | [2] 5.35% | [3] -39.4% | [4] -7% | [5] 1.7% | [6] -24.2%

CN1C(=O)C(O)Nc2ncncc21 (stereo not given)
inactive: [1] -5.15% | [2] -19.9% | [3] -4.55% | [4] -45.7% | [5] 2.45% | [6] -33.2%

CCCC(N)S(=O)(=O)O (stereo not given)
inactive: [1] -25.6% | [2] -10.6% | [3] -23.9% | [4] -14.1% | [5] 6.1% | [6] -11.2%

CC(C)OC(CCCl)c1ccccc1 (stereo not given)
inactive: [1] -6.4% | [2] -45.5% | [3] -4.85% | [4] 5.6% | [5] -23.7% | [6] 3.1%

c1ccc(-c2ccc[n+](C[n+]3cccc(-c4ccccn4)c3)c2)nc1
inactive: [1] 10.2% | [2] -10.5% | [3] -22.9% | [4] -8.5% | [5] -3.8% | [6] 33.1%

Oc1ccccc1C=Nc1ccc(Cl)cc1
inactive: [1] -1.35% | [2] 3.6% | [3] -5.5% | [4] -12.7% | [5] -21.6% | [6] 6.85%

CC(C)CCc1n[nH]c(=O)n1/N=C\c1ccccc1
inactive: [1] -4.25% | [2] -9.35% | [3] -0.05% | [4] -10.6% | [5] 19.1% | [6] 26.6%

CCN(CC)CCC1(C#N)Cc2ccccc2N(CC)c2ccccc21 (stereo not given)
inactive: [1] 41.8% | [2] 5.05% | [3] 9.45% | [4] 15.6% | [5] 7.3% | [6] -19.6%

COc1ccc(NC(=O)Nc2cc(Cl)ccc2C)c(Cl)c1
inactive: [1] 0.7% | [2] 36% | [3] 29.8% | [4] -3.35% | [5] 30.4% | [6] 29.9%

O=C(OCCCCCCCCOC(=O)c1cccc([N+](=O)[O-])c1)c1cccc([N+](=O)[O-])c1
inactive: [1] 20.9% | [2] 11.8% | [3] 11.8% | [4] 8.15% | [5] -5.55% | [6] 4.85%

Cc1ccccc1C(=O)OCCBr
inactive: [1] 10.3% | [2] -6.2% | [3] 4.15% | [4] -27.1% | [5] 8.2% | [6] 2.9%

N#CC(C(=O)C(N)=O)c1ccccc1Cl (stereo not given)
inactive: [1] -13.5% | [2] -26.8% | [3] -6.8% | [4] -0.7% | [5] -12.2% | [6] -17.3%

CC(C)(C)SC(=S)SCC(=O)c1cc2cc(Br)ccc2o1
inactive: [1] -19.7% | [2] -25.6% | [3] -11.5% | [4] -3.25% | [5] -16.9% | [6] -8.5%

N#CC(=Nc1cc(Cl)cc(Cl)c1)C1=C(O)c2ccccc2C1=O
inactive: [1] 5.75% | [2] 0.6% | [3] 30.1% | [4] 14.1% | [5] 35.9% | [6] 11%

CC(O)COc1ccccc1Cl (stereo not given)
inactive: [1] 5.2% | [2] -2% | [3] 16.5% | [4] -46.9% | [5] -0.4% | [6] 6.85%

COCCOC(=O)Nc1c(Cl)cccc1Cl
inactive: [1] 1.45% | [2] -18.5% | [3] -8.35% | [4] 5.3% | [5] -25.6% | [6] -8.2%

CCSc1ncnc2nc[nH]c12
inactive: [1] 9% | [2] -8.8% | [3] 4.4% | [4] -18.4% | [5] -9.55% | [6] 8.4%

O=S(=O)(c1ccccc1)N1N=C2c3ccccc3CCC[C@H]2C1c1ccccc1 (stereo not given in full)
inactive: [1] 51.1% | [2] -16.4% | [3] -12.7% | [4] -49.7% | [5] 4.85% | [6] 4.85%

CN(C)CCCNC(=O)Nc1ccc(Cl)cc1
inactive: [1] 8.15% | [2] 8.15% | [3] 0.15% | [4] 11.8% | [5] -0.35% | [6] 12.8%

CNC(=O)OCc1nc(SSC(C)(C)C)n(C)c1COC(=O)NC
inactive: [1] 2.65% | [2] -1.5% | [3] 20.3% | [4] 1.9% | [5] 16.2% | [6] -9.4%

O=C(CCCCCCCCC(=O)c1ccc2ccccc2c1O)c1ccc2ccccc2c1O
inactive: [1] -24.4% | [2] -22.1% | [3] -12.8% | [4] 15% | [5] -10.4% | [6] -11.8%

CSc1ncnc2nn(C3OC(CO)C(O)C3O)cc12 (stereo not given)
inactive: [1] 8.1% | [2] 5.85% | [3] 6.25% | [4] 8.4% | [5] -9.6% | [6] -5.4%

O=C1c2cc3c(cc2C(=O)c2[nH]c(=O)ccc21)CCCC3
inactive: [1] 11.5% | [2] 25.9% | [3] 16% | [4] 0.85% | [5] 33.4% | [6] 35.6%

Cc1c(I)sc(I)c1I
inactive: [1] 39.6% | [2] 1.75% | [3] 30.9% | [4] 12.9% | [5] 4.1% | [6] 12.6%

Cc1c(C(=O)NNc2ccccc2)n2c(=S)[nH]nc2c2ccccc12
inactive: [1] 33.2% | [2] 10.1% | [3] -7.85% | [4] 8.6% | [5] -14.8% | [6] 45.8%

C=C1[C@@H]([C@@]2(C)C=CC(=O)C(C)(C)[C@@H]2CC(=O)OC)CC[C@@]2(C)C(c3ccoc3)OC(=O)[C@H]3O[C@]132 (stereo not given in full)
inactive: [1] -3.35% | [2] -1.5% | [3] 16.9% | [4] 15.5% | [5] 16.4% | [6] -34.5%

CCc1nc(N)nc(N)c1-c1ccc(Cl)c(S(=O)(=O)O)c1
inactive: [1] -27.1% | [2] -26.1% | [3] -9.8% | [4] -13.4% | [5] -15.1% | [6] 1.85%

OC(CNC1CCCCC1)(c1ccccc1)c1ccccc1
inactive: [1] -11.2% | [2] -8.35% | [3] 13.9% | [4] 10.8% | [5] 30.2% | [6] -20.6%
